Bioassay records: PubChem, several laboratories
Efflux pump mplx = inhibitors of Candida efflux pumps in yeast, primary screen, S. cerevisiae, Nile Red, multiplex | S. cerevisiae Candida pump triplex | inhibition, % at 10 µM | 0.44% of 330,000 active;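 active = plate passing quality check with inhibition over a set limit, or well fluorescence over plate mean plus 4 SD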;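 note: Nile Red retained in pooled yeast measured as flow cytometry median fluorescence; 0% = buffer negative control and 100% = Enniatin B positive control; higher means more Nile Red kept so more efflux inhibition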
PolyA inh = polyadenylation inhibitors in yeast reporter cells, primary screen, luminescence, S. cerevisiae; S. cerevisiae SKY197-pL101 polyadenylation reporter, beta-gal luminescence; efflux-impaired pdr1/pdr3 knockout yeast; score 100 = 6 SD above DMSO; activity score, % at 12 µM; 0.02% of 300,000 active; AID 1875, 2009;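 active = lowest replicate activity score at least 50, where 100 means six control SD above control mean; inconclusive = lowest score under 50 but half or more replicates reach 50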;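 note: yeast exposed to compound for 9 h at 30 °C; higher score means more reporter readthrough which indicates perturbed polyadenylation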
JMJD2C inh = inhibitors of GASC-1 histone demethylase, primary screen, biochemical, fluorescence, DELFIA europium; GST-JMJD2C(1-420) H3K9me3 demethylation; inhibition, % at 2.35 µM; Lysine-specific demethylase 4C (Homo sapiens), Q9H3R0; 0.069% of 330,000 active;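 active = more than half of a compound's replicate wells show inhibition beyond 50%, single wells judged on their own value; inconclusive = some, but no more than half, of replicates pass 50% inhibition; inactive = no replicate passes 50% inhibition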;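 note: signal counts dimethyl H3K9 product captured on neutravidin plate; 0% = median of DMSO wells and 100% = 0.3 times that DMSO median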
Target sequence (Q9H3R0 1-420 limits assumed): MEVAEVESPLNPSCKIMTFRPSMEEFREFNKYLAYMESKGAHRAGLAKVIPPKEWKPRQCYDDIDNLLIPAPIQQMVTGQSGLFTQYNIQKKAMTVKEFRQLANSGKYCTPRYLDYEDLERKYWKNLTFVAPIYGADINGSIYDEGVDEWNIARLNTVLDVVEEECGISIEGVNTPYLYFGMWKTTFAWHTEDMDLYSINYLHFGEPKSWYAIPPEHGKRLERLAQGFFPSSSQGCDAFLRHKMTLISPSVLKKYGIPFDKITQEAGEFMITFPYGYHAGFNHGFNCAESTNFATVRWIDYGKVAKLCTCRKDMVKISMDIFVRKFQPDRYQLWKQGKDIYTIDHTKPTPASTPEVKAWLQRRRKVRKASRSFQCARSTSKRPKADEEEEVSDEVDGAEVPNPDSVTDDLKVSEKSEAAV
NALP1 inh = NALP1 inflammasome inhibitors in reconstituted yeast, colorimetric, S. cerevisiae, triplicate retest | S. cerevisiae NALP1/ASC/caspase-1 growth, X-gal OD620, 72 h | inhibition, % at 10 µM | 0.61% of 280,000 active | AID 2071, 2009; in the data active = inhibition mostly above about 24%, no sharp cut-off; inactive = mostly below about 32%
HDAC3 inh = HDAC3 deacetylase inhibitors, primary screen, biochemical, fluorescence, cell-free homogeneous; inhibition, % at 8.3 µM; recombinant HDAC3, fluorogenic peptide/trypsin coupled; Histone deacetylase 3 (Homo sapiens), O15379; AID 2718, 2010; 0.15% of 320,000 active; in the data active = inhibition above about 26%, passing the limit was not always enough; inconclusive = no clear call, values can overlap the other calls
NALP3 yeast inh = NALP3 inflammasome inhibitors in reconstituted yeast, primary screen, luminescence, uHTS | Yeast reconstituted NLRP3/ASC/caspase-1, beta-gal luminescence, 24 h | inhibition, % at 10 µM | 0.39% of 330,000 active | AID 2825, 2010;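 active = inhibition of 50% or more; inactive = inhibition below 50%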;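 note: plate controls were induced DMSO wells for no effect and uninduced yeast grown without galactose for full effect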
* hit, by the source's call; i = inactive; u = inconclusive; x = no result shown. This is a sample that favours compounds with a hit; in the whole collection about 1.5% have one here.

SMILES	Efflux pump mplx	PolyA inh	JMJD2C inh	NALP1 inh	HDAC3 inh	NALP3 yeast inh
CC(=O)c1ccc(NC(=O)N2C[C@H]3C[C@@H](C2)c2cccc(=O)n2C3)cc1	-0.2	-5.5	0.2	3.4	8.1	8.8
COC(=O)C1=C(c2ccc(OC(F)(F)F)cc2)C[C@@H]2CC[C@H]1N2C(=O)NCCOc1ccccc1Cl	0.8	x	-2.8	x	33.6*	2.8
CCN(C(=O)COC(=O)Cc1ccccc1)c1c(N)n(Cc2ccccc2)c(=O)[nH]c1=O	-0.1	x	7.0	x	-9.1	5.0
CN(C)c1ccc(/C=C/[N+](=O)[O-])cc1	0.0	-13.2	-0.2	79.5*	3.8	11.0
COc1cc(Br)cc(CN2CCN(C)CC2)c1O	0.0	6.0	58.9*	20.1	2.5	-1.3
COc1ccc(NC2=NC(C)(C)CS2)cc1	-0.2	5.7	6.9	-13.1	-1.9	-4.8
C/C(=C\c1ccc(N(C)C)cc1)[N+](=O)[O-]	-0.3	12.1	-0.6	15.3	0.1	26.4
O=C(O)CCn1cc(C=C2C(=O)NC(=O)NC2=O)c(-c2cc3ccccc3oc2=O)n1	-0.1	5.8	-1.1	-8.1	-8.4	6.6
CCOc1cc2c(cc1OCC)-n1cccc1C(c1ccccc1O)NC2 (configuration not stated)	-0.1	16.4	-1.7	8.0	-1.8	25.6
COC(=O)C1=C(c2ccc(OC(F)(F)F)cc2)C[C@@H]2CC[C@H]1N2C(=O)NCCOc1ccccc1	0.0	x	-0.2	x	19.2	12.8
CN1C(=O)C(=Cc2ccccc2OCc2ccc(Cl)cc2)C(=O)N(C)C1=O	0.0	13.3	13.5	44.3*	-1.2	36.3
CC(=O)N1CCN(c2ccc([N+](=O)[O-])cc2C=C2C(=O)NC(=O)NC2=O)CC1	-0.1	18.8	u	29.1	4.1	12.0
CC1CCC/C=C/C2CC(O)CC2C(O)/C=C/C(=O)O1 (configuration not stated)	0.0	-9.2	57.7	40.0*	0.0	3.3
O=C1NC(=O)C(Sc2ccccc2[N+](=O)[O-])C(=O)N1	-0.2	1.7	68.7*	6.1	3.8	13.4
O=c1[nH]oc2c1CCNC2	0.0	x	x	x	-2.9	19.8
C[C@H]1CCC/C=C/C2C[C@H](O)CC2[C@H](O)/C=C/C(=O)O1 (some centres not stated)	0.1	9.9	-4.4	12.2	6.1	9.1
O=Cc1c(C(=O)O)n(Cc2ccccc2F)c2ccccc12	0.1	6.1	-16.7	12.3	3.1	11.1
O=C1/C(=C/c2cc3c(cc2Cl)OCO3)N2CCC1CC2	1.3	-22.7	-4.7	46.8*	-2.4	7.5
O=C1/C(=C\c2ccc(Cl)cc2Cl)N2CCC1CC2	0.1	-29.1	-11.5	2.6	2.2	7.6
Cc1ccc(C)c(Cn2c(C(=O)O)c(C=O)c3ccccc32)c1	0.0	10.3	4.0	27.5*	0.6	1.1
Cn1cnc(CCN)c1	0.0	-4.5	-6.7	x	1.6	6.9
O=C1/C(=C\c2cc3c(cc2Cl)OCO3)N2CCC1CC2	-0.1	-4.9	8.3	44.6*	7.1	5.0
COC(=O)C1=C(c2ccc(F)cc2OCc2ccccc2)C[C@@H]2CC[C@H]1N2C(=O)N1CCC(O)(c2ccc(Cl)cc2)CC1	0.2	x	x	x	15.6	27.2
CCOC(=O)N1CCC(NC(=O)CCc2nc(C3=CCN(C)CC3)no2)CC1	-0.1	10.5	52.8*	6.1	-10.3	11.5
COc1cccc(CNCCc2cccc(F)c2)c1OC	0.0	-3.6	11.7	8.4	-2.6	13.7
SMILES	Efflux pump mplx	PolyA inh	JMJD2C inh	NALP1 inh	HDAC3 inh	NALP3 yeast inh
Cc1c(CC(=O)N2C[C@H]3C[C@@H](C2)c2cccc(=O)n2C3)c(=O)oc2cc(O)c(Cl)cc12	0.5	-7.2	11.1	22.3	i	8.1
CN1C(=O)C(Cc2ccsc2)C(=O)N(C)C1=O	0.0	-0.1	73.9*	18.6	-0.1	1.3
CN1C(=O)C(=Cc2ccccc2Oc2ccc(Cl)cc2)C(=O)N(C)C1=O	0.1	-0.6	8.7	30.1	2.7	1.8
Cc1nc2c(=O)n(C)c(=O)nc-2n(C)n1	0.0	9.8	91.9*	-11.9	-3.8	25.5
COC(=O)C1=C(c2ccc(Cl)c(C(F)(F)F)c2)C[C@@H]2CC[C@H]1N2C(=O)NCc1ccco1	0.1	x	9.0	x	1.5	-3.9
C[n+]1c2ccccc2nc2ccc(NCCO)cc21	1.8*	-7.0	-33.4	30.1	0.4	49.0
CCN1CCN(c2ccc([N+](=O)[O-])cc2C=C2C(=O)NC(=O)NC2=O)CC1	0.0	5.5	56.8*	43.6	11.0	10.2
CC1=NOC2(C)Nc3ncnn3C(c3ccccc3)C12 (configuration not stated)	-0.1	6.5	1.5	35.6*	3.0	12.0
COCc1cc(OC(=O)N(C)C)nc2c1c(C)nn2C	0.0	10.9	62.8*	-0.8	-17.0	14.7
C=C(C=O)CC1CC(O)[C@]2(C)OC3C[C@@H]4OC5C[C@]6(C)O[C@]7(C)CCC8OC9C[C@]%10(C)OC(/C(C)=C\CO)C(O)CC%10OC9CC(C)C8OC7CC6O[C@]5(C)C/C=C\C4OC3CC2O1 (some centres not stated)	0.2	x	7.6	x	11.9	4.5
O=C1C(Cc2cnc[nH]2)NC(=S)N1c1ccccc1 (configuration not stated)	0.0	-5.6	0.9	-12.0	-6.4	13.8
C=C(C=O)C[C@@H]1C[C@H](O)C2OC3C[C@]4(C)OC5/C=C\CC6OC7C(CC=CCC6OC5CCCC4OC3CC2O1)OC1CC2OC3CC(=O)OC3C[C@@H](C)C[C@@]2(C)OC1C[C@@H]7C (some centres not stated)	49.7*	-12.3	1.6	x	-10.7	24.3
CCOC(=O)C1(CCc2ccccc2)CCN(Cc2csc(C(C)=O)c2)CC1	-0.1	-2.8	13.1	27.2*	4.9	35.0
COc1cccc(-c2nn(Cc3ccccc3)cc2C(=O)O)c1	0.1	8.8	-0.8	3.7	0.7	23.8
CNc1ccc2nc3ccccc3[n+](C)c2c1	6.0*	-14.0	8.7	-10.8	5.5	47.1
CC(C)(C)N1Cc2ccccc2C1=N	0.5	7.4	14.4	42.9*	-1.9	15.8
O=C1/C(=C/c2cc([N+](=O)[O-])ccc2Cl)N2CCC1CC2	-0.1	-4.4	3.8	-9.6	-3.4	30.6
Nc1c2c(nc3sc4c(c13)CCCC4)CCCCC2	0.0	-17.1	5.4	54.3*	1.8	47.5
COC(=O)C1=C(c2ccc(OC(F)(F)F)cc2)C[C@@H]2CC[C@H]1N2C(=O)N1CCC(O)CC1	-0.2	x	-1.4	x	-1.2	11.0
O=C(c1ccccc1)C(CN1CCCC1)c1ccccc1 (configuration not stated)	-0.2	-5.5	-4.4	94.2*	0.9	x
